Molecules are shown by their SMILES. Active and inactive are the calls of the source. Where a call stands in place of a potency, no number is given. Calls come from the whole dose curve; as a rule, active = well fitted activation curve with a large enough effect in the repeat runs; inconclusive = weak or mixed curves; inactive = flat fitted curve, though single readings scatter.

The test is described as follows: A CellTox Green Cytotoxicity Assay to monitor cytotoxicity in HEK293 cells - 0 hour (AID 1224869). Note: nearly all actives have a fitted effect of over 50% in size. The following applies: CellTox Green fluorescence; series mostly up to 76.8 µM. The text has this: National Center for Advancing Translational Sciences [NCATS]
NIH Chemical Genomics Center [NCGC]
U.S. Environmental Protection Agency [EPA]
National Institutes of Environmental Health Sciences [NIEHS]
National Toxicology Program [NTP]
Cell-based models are critical for drug discovery. Determining the natural cytotoxic effects resulting from test compounds is an essential research activity. A CellTox Green Cytotoxicity Assay to monitor cytotoxicity in real time of continues cell culture during 40 hours of the compound treatment was used to screen Tox21 10K library compounds in Hek293 cells. CellTox Green Cytotoxicity Assay is a nonlytic, homogeneous, biofluorescent method to measure cytotoxicity in cell culture after experimental manipulation. The assay system uses a proprietary asymmetric cyanine dye that is excluded from viable cells but preferentially stains the dead cell's DNA. […] Viable cells produce no appreciable increases in fluorescence. Therefore, the fluorescence signal produced by the binding interaction with dead cell DNA is proportional to cytotoxicity.
The mixture of Hek293 cell suspension and reagents were dispensed at 600cells/6 ul/well in 1536-well tissue culture treated black solid bottom plates using a Multidrop dispenser. After the assay plates were incubated at a 37 C/5% CO2 incubator for 5 hours, 23 nL of compounds dissolved in DMSO, positive and negative controls was transferred to the assay plate by a pintool work station. The plates were incubated at 37 C for 40 hours. The fluorescence intensity were measured at 0h, 8h, 16h, 24h, 32h and 40h time points using ViewLux plate reader during compound treatment.
For the molecule `Cc1nnc(SCC2=C(C(=O)O)N3C(=O)[C@@H](NC(=O)Cn4cnnn4)[C@H]3SC2)s1`, the Potency result is “inactive”.
With `Clc1cccc(-c2cc(Cl)cc(Cl)c2)c1`, the Potency entry was “inactive”.
As for `Cn1cnc2c(F)c(Nc3ccc(Br)cc3Cl)c(C(=O)NOCCO)cc21`, the Potency result is “inactive”.
Next, `CC(C)NCC(O)COc1ccc(CCOCC2CC2)cc1` (stereo not given): “inactive”.
Consider `CC(C)OC(C)C`, for which the Potency entry is “inactive”.
`C=CC(C)(O)CC/C=C(\C)CCC=C(C)C` (stereo not given): the Potency entry was “inactive”.
Consider `CC(C)S`, for which the Potency result was “inactive”.
As for `C[C@]12CCC(=O)C=C1CC[C@@H]1[C@@H]2CC[C@@]2(C)[C@H]1CC[C@]2(O)C(=O)CO`, the Potency entry is “inactive”.
Turning to `Cc1cc(S(=O)(=O)O)c(N)cc1Cl`, the Potency entry was “inactive”.
With `O=C1N(c2ccccc2)c2ccccc2C1(Cc1ccncc1)Cc1ccncc1`, the Potency result was “inactive”.
Consider `CCOC(=O)C(Br)c1ccccc1` (stereo not given), for which the Potency entry was “inactive”.
On to `Cc1ccccc1C(=O)Nc1ccc(C(=O)N2CCCC(O)c3cc(Cl)ccc32)c(C)c1` (stereo not given), for which the Potency entry was “inactive”.
The value for `OCc1c2ccccc2cc2ccccc12` was “inactive”; that for `O=C1CCCCCCCCCCC(=O)OCCO1` was “inactive”.
Turning to `CC(C)=CCCC(C)CCOC=O` (stereo not given), the Potency entry was “inactive”.
Next, `CCCCOc1cc(C(=O)NCCN(CC)CC)c2ccccc2n1`: “inactive”; `CC(=O)Oc1cc(C(C)C)c(OCCN(C)C)cc1C`: “inactive”.
On to `CC1=C2[C@H](/C=C(\C)C(=O)O)CC[C@@H](C)[C@H]2CC1`, for which the Potency entry is “inactive”.
As for `CC(=O)N[C@@H](CC(C)C)C(=O)O`, the Potency entry is “inactive”.
As for `CC1(C)C(=O)N(Cl)C(=O)N1Br`, the Potency entry was “inactive”.
As to `CN1CCN(N)CC1`, the Potency entry was “inactive”.
The value for `CC1=C(O)C(=O)OC1C` (stereo not given) was “inactive”; that for `OCC(CBr)(CBr)CBr` was “inactive”; that for `O=C1CCN(c2ccccc2)N1` was “inactive”.
With `CCN(CC)CCNC(=O)COc1ccc(Cl)cc1`, the Potency result was “inactive”.
As to `CCN1CC(CCN2CCOCC2)C(c2ccccc2)(c2ccccc2)C1=O` (stereo not given), the Potency entry was “inactive”.
With `Cc1ccsc1C(=CCCN1CCC[C@@H](C(=O)O)C1)c1sccc1C`, the Potency entry is “inactive”.
Regarding `CO[Si](C)(C)OC`, the Potency result was “inactive”.
`CC1=C(CC(=O)O)c2cc(F)ccc2/C1=C\c1ccc(S(C)(=O)=O)cc1`: the Potency entry was “inactive”.
Next, `CCCCCCCCc1ccc(S(=O)(=O)O)cc1`: “inactive”.
In the case of `CCOC(=O)CS`, the Potency result is “inactive”.
In the case of `COC(=O)/C=C(/C)N`, the Potency entry is “inactive”.
In the case of `Cc1nc(-c2ccccn2)ncc1C(=O)Nn1cc(C)c2cc(F)ccc21`, the Potency result is “inactive”.
As to `OCCN(CCO)CCN(CCO)CCO`, the Potency result is “inactive”.
Next, `CN(C)CC[C@@H](c1ccc(Cl)cc1)c1ccccn1`: “inactive”; `COC(C)CCO` (stereo not given): “inactive”; `FC(F)(F)C(F)(F)C(F)(F)C(F)(F)C(F)(F)C(F)(F)C(F)(F)C(F)(F)Br`: “inactive”.
Consider `CCOC(=O)c1ccccc1O`, for which the Potency entry is “inactive”.
Take `NC(=O)NS(=O)(=O)c1ccc(Cl)cc1`: the Potency entry was “inactive”.
As to `COc1ccc(Nc2ccc(OC)cc2)cc1`, the Potency entry was “inactive”.

These data come from PubChem BioAssay (Tox21).
